# Laboratory results taken from PubChem BioAssay (Tox21).
# Records with an inconclusive call do not appear. Values without a mark were called inactive. The call rests on the fitted dose curve; in most records, active means well fitted activation curve with a large enough effect in the repeat runs; inconclusive means weak or mixed curves; inactive means flat fitted curve, though single readings scatter.
# Assay: A CellTox Green Cytotoxicity Assay to monitor cytotoxicity in HepG2 cells - 8 hour (AID 1224890); further: nearly all actives have a fitted effect of over 45% in size
# Conditions: CellTox Green fluorescence; series mostly up to 76.8 µM; cytotoxicity increase: at the top concentration
# Outline: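 Real-time cytotoxicity: fluorescence of a cell-impermeant cyanine dye binding DNA of dead HepG2 cells, measured repeatedly (0–40 h) during compound exposure at 37 C. Cells seeded 600/well with reagent, dosed after 5 h.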
# On the % scale 0 is the no-effect control and ±100 the full control effect.
row,SMILES,cytotoxicity increase
1,O=CNc1ccccc1,-0.38%
2,CCOc1nc2cccc(C(=O)O)c2n1Cc1ccc(-c2ccccc2-c2nn[nH]n2)cc1,-6.76% [at 35.3 µM]
3,O=C(O)Cc1cc(I)c(Oc2ccc(O)c(I)c2)c(I)c1,-0.208%
